Results reported in PubChem BioAssay (NCATS).
Inconclusive results are not listed. A call without a number means that no potency is given here. Activity calls are given as the source filed them. Unless noted, the call rests on the fitted dose curve; in most records, active means well fitted curve in the direction sought with a large enough effect; inconclusive means small, poorly fitted or top-dose-only effect, or another doubt; inactive means no such curve, though single readings can be large; an effect the other way counts as inactive or inconclusive.

Legend:
[1] = qHTS for differential inhibitors of proliferation of Plasmodium falciparum line 7G8 (AID 1815); settings: Plasmodium falciparum 7G8 proliferation inhibition; series mostly up to 28.7 µM;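 further: parasite growth measured after three days of incubation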; further: potency means the concentration at half of the fitted maximal effect
[2] = qHTS for differential inhibitors of proliferation of Plasmodium falciparum line GB4 (AID 1816); settings: Potency: Plasmodium falciparum GB4 proliferation inhibition; series mostly up to 28.7 µM;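 further: parasite growth measured after 72 h incubation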; further: potency means the concentration at half of the fitted maximal effect
[3] = qHTS for differential inhibitors of proliferation of Plasmodium falciparum line 3D7 (AID 1876); further: potency means the concentration at half of the fitted maximal effect; settings: P. falciparum 3D7 proliferation inhibition; series mostly up to 28.7 µM
[4] = qHTS for differential inhibitors of proliferation of Plasmodium falciparum line D10 (AID 1877); settings: series mostly up to 28.7 µM;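 further: parasites grown with compound for 72 h before DNA staining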; further: potency means the concentration at half of the fitted maximal effect
[5] = qHTS for differential inhibitors of proliferation of Plasmodium falciparum line Dd2 (AID 1882); settings: Potency: Plasmodium falciparum Dd2 proliferation inhibition; series mostly up to 28.7 µM; further: nearly all actives have a fitted effect of over 65% in size; further: potency means the concentration at half of the fitted maximal effect
In short: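 RBC culture, 0.3% parasitemia / 2.5% Hct final; cpd added by pin tool in DMSO; 72 h, 37 C, 5% CO2; lysis buffer + SYBR Green I, o/n RT dark; FI 485/535; norm. to artemisinin 0.29 uM and DMSO.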

[6] = qHTS for differential inhibitors of proliferation of Plasmodium falciparum line W2 (AID 1883); settings: Potency: Plasmodium falciparum W2 proliferation inhibition; series mostly up to 28.7 µM;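 further: parasites grown with compound for 72 h before lysis and staining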; further: potency means the concentration at half of the fitted maximal effect
[7] = qHTS for differential inhibitors of proliferation of Plasmodium falciparum line HB3 (AID 1886); settings: Potency: Plasmodium falciparum HB3 proliferation inhibition; series mostly up to 28.7 µM;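 further: parasites grown with compound for 72 h before SYBR Green readout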; further: potency means the concentration at half of the fitted maximal effect
[8] = target: Endonuclease 4 (Escherichia coli (strain K12)) (UniProt P0A6C1); assay: Counterscreen for APE1 Inhibitors: qHTS Validation Assay for Inhibitors of Endonuclease IV (AID 1708); settings: E. coli endonuclease IV, DNA cleavage fluorescence; series mostly up to 57.1 µM
In short: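 The reaction buffer contained 50 mM Tris-HCl pH 7.5, 50 mM NaCl, 2 mM MgCl2, 1 mM DTT and 0.01% Tween-20. Incision of a 50 nM fluorophore/quencher THF substrate by 2 nM enzyme was measured kinetically.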

[9] = qHTS Assay for Modulators of Human Peripheral Myelin Protein 22 (PMP22) Expression/Activity (AID 1967; active means well fitted curve in the direction sought with a large enough effect in the signal ratio; the % refers to the signal ratio); settings: Cell-based PMP22 reporter, dual-color luciferase ratio, 0% = compound-free control cells, mouse Pmp22 promoter in mouse Schwann cells; series mostly up to 115 µM
In short: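 Mouse MSC80 Schwann cells carrying Pmp22 promoter–green click beetle luciferase plus EF-alpha–red luciferase control, dosed 24 h at 37 °C. Dual-filter luminescence, overlap-corrected; %Activity from green/red ratio normalised to untreated cells, concentration-response curves fitted.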

Structure (SMILES) | Potency [1] | Potency [2] | Potency [3] | Potency [4] | Potency [5] | Potency [6] | Potency [7] | Potency [8] | outcome [9]
Nc1ccn([C@@H]2O[C@H](CO)[C@@H](O)[C@@H]2O)c(=O)n1 | inactive | inactive | inactive | inactive | inactive | inactive | inactive | – | –
COc1ccc(NC(=O)/C=C/c2ccc(Cl)cc2)cc1 | 10 µM (active) | 11.2 µM (active) | 11.2 µM (active) | 8.91 µM (active) | – | 10 µM (active) | 12.6 µM (active) | – | –
CN(C)CCC(c1ccc(Cl)cc1)c1ccccn1 (centres undefined) | – | – | – | inactive | – | – | inactive | inactive | –
NO | – | – | – | – | inactive | – | – | inactive | inactive
CC(C)Cc1ccc([C@H](C)C(=O)O)cc1 | inactive | inactive | inactive | inactive | inactive | inactive | inactive | – | –
Clc1ccc(N2CCN(Cc3c[nH]c4ncccc34)CC2)cc1 | – | – | – | – | inactive | – | – | inactive | –
COc1cc2c(CCNC(C)=O)c[nH]c2cc1Cl | inactive | inactive | inactive | inactive | inactive | – | – | – | inactive
O=C(O)CC1CCCc2ccccc2C1O (centres undefined) | inactive | inactive | inactive | inactive | inactive | inactive | inactive | – | inactive
c1cnc2c(c1)ccc1cccnc12 | 1.58 µM (active) | 2 µM (active) | 2 µM (active) | 2.51 µM (active) | 2 µM (active) | 1 µM (active) | 2 µM (active) | – | –
NCCCS(=O)(=O)O | – | – | – | – | – | 11.2 µM (active) | – | inactive | –
NC(N)=NC(=O)c1nc(Cl)c(N2CCCCCC2)nc1N | 8.91 µM (active) | 12.6 µM (active) | 4.47 µM (active) | 7.94 µM (active) | – | 2.82 µM (active) | 7.94 µM (active) | – | –
O=C(O)CCCC[C@@H]1CCSS1 | inactive | inactive | inactive | inactive | inactive | inactive | inactive | – | –
